The nature of experiment [1]: qHTS assay to identify small molecule antagonists of the glucocorticoid receptor (GR) signaling pathway - cell viability counter screen (AID 720693). Also: nearly all actives have a fitted effect of over 55% in size. In general terms: qHTS replaces the single test concentration by a dilution series.
Experiment [2] is described as follows: qHTS assay for identifying genotoxic compounds that show differential cytotoxicity against isogenic chicken DT40 cell lines with known DNA damage response pathways - wild type cell line (AID 743012). Also: nearly all actives have a fitted effect of over 60% in size. Also: potency is read from the fitted curve at half-maximal effect. An outline of the steps: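 Cells (DT40 wild type, 300/well) are treated with DMSO-dissolved compounds after a ~0.5 h pre-incubation and kept 40 h at 37 C/5% CO2. Viability is then measured by CellTiter-Glo luminescence following 30 min at room temperature.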

Experiment [3] can be described thus: qHTS assay for identifying genotoxic compounds that show differential cytotoxicity against isogenic chicken DT40 cell lines with known DNA damage response pathways - Rev3 mutant cell line (AID 743014). Also: nearly all actives have a fitted effect of over 55% in size. Also: potency is read from the fitted curve at half-maximal effect.
The nature of experiment [4]: qHTS assay for identifying genotoxic compounds that show differential cytotoxicity against isogenic chicken DT40 cell lines with known DNA damage response pathways - Rad54/Ku70 mutant cell line (AID 743015). Also: nearly all actives have a fitted effect of over 60% in size. Also: potency is read from the fitted curve at half-maximal effect.
The nature of experiment [5]: qHTS assay to identify small molecule antagonists of the androgen receptor (AR) signaling pathway - cell viability counter screen (AID 743033; also: nearly all actives have a fitted effect of over 45% in size).
Experiment [6] in a line: qHTS assay to identify small molecule antagonists of the androgen receptor (AR) signaling pathway using the MDA cell line - cell viability counter screen (AID 743041; also: nearly all actives have a fitted effect of over 45% in size). The method, boiled down:
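Cells were plated at 3,000 per well and left 5 h. Compounds in DMSO were then pinned in, followed by R1881. After 16 h at 37C, CellTiter-Fluor fluorescence gave viability.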

In experiment [7] the target is Androgen receptor (Homo sapiens) (UniProt P10275). The experiment can be described thus: qHTS assay to identify small molecule antagonists of the androgen receptor (AR) signaling pathway (AID 743035; active = well fitted inhibition curve with a large enough effect in the signal ratio in the repeat runs, not every such curve was filed as active; the % refers to the signal ratio; also: potency is read from the fitted curve at half-maximal effect). The method, boiled down: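 Antagonism is scored as loss of R1881-driven beta-lactamase reporter expression in HEK293 cells carrying the reporter under a UAS element, after 16 h co-treatment at 37C and a 2 h room-temperature FRET substrate read.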

Experiment [8] has the same target. Description: qHTS assay to identify small molecule agonists of the androgen receptor (AR) signaling pathway (AID 743036; active = well fitted activation curve with a large enough effect in the signal ratio in the repeat runs, with a control signal flat, not every such curve was filed as active; the % refers to the signal ratio). The method, boiled down: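 AR-UAS-bla HEK293 cells, plated 4 h before dosing, were treated with compound for 16 h at 37C. beta-Lactamase reporter read after 2 h with LiveBLAzer B/G FRET substrate at room temperature.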
The target is the same in experiment [9]. Description: qHTS assay to identify small molecule agonists of the androgen receptor (AR) signaling pathway using the MDA cell line (AID 743040; also: nearly all actives have a fitted effect of over 20% in size). An outline of the steps:
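Cells plated, 5 h at 37C/0% CO2; compound or DMSO pinned; 16 h at 37C; ONE-Glo added; luminescence measured after 30 min at room temperature. Reporter line: MDA-kb2 with MMTV-luciferase responsive to AR and GR.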

Experiment [10] has the same target. The experiment can be described thus: qHTS assay to identify small molecule antagonists of the androgen receptor (AR) signaling pathway using the MDA cell line (AID 743042; also: nearly all actives have a fitted effect of over 55% in size; also: potency is read from the fitted curve at half-maximal effect). The method, boiled down:
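Antagonist mode: compounds plus R1881 agonist added to MDA-kb2 AR-luc cells, incubated 16 h at 37C. Luciferase reporter luminescence quantified, with multiplexed CellTiter-Fluor readout for cell viability.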

“And” between values parts separate entries of the source, which are not always exact repeats. Equal entries are not always repeated. Inconclusive results are not listed. More than one record can exist for a structure, and the calls need not agree. The source made the active and inactive calls. Unless noted, calls follow the shape of the dose curve; as a rule, active = well fitted curve in the direction sought with a large enough effect in the repeat runs; inconclusive = weak or mixed curves; inactive = no such curve, though single readings can be large; an effect the other way counts as inactive or inconclusive.

Chain of Androgen receptor (Homo sapiens) (P10275 whole entry, looked up): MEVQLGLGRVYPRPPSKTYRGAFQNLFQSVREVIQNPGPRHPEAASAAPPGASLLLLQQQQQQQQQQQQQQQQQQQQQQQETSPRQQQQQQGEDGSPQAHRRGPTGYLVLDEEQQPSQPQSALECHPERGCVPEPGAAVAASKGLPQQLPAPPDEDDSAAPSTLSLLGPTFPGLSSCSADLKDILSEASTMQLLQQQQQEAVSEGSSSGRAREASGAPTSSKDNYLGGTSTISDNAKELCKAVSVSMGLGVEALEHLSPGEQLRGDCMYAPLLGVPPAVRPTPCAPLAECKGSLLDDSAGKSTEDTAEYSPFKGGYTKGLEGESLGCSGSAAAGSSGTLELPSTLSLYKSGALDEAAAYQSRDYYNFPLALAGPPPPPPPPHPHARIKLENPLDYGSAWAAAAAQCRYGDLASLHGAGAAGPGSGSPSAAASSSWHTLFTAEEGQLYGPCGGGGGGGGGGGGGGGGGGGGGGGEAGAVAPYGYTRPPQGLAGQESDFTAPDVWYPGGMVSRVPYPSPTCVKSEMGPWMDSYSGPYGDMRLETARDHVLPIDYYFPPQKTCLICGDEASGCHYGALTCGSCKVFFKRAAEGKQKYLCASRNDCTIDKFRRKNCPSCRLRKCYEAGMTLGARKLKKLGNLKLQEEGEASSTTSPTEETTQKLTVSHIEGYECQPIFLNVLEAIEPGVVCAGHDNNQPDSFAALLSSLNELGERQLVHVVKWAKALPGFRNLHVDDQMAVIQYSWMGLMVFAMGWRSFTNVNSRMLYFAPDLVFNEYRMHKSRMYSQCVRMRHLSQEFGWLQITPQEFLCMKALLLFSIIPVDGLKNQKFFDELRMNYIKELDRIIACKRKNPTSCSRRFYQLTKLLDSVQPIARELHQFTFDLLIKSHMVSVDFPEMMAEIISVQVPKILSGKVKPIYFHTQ

Regarding `C=CCN=C=S`, the Potency result in experiment [1], in [2] and in experiment [4] was “inactive” throughout. Besides, the Potency in [3] is 62.5 µM (active). The result in experiment [5] and in experiment [6] was inactive.
As for `Cl[C@H]1OCCO[C@@H]1Cl`, the Potency result in experiment [1], in experiment [2], in experiment [3] and in [4] was “inactive” throughout. Also, the call in [5] was inactive.
As for `Cc1ccc(N)cc1`, the Potency entry in [1], in experiment [2], in [3] and in experiment [4] was “inactive” in each case. For the same compound, in experiment [5], the outcome was inactive.
Regarding `COS(=O)(=O)OC`, the Potency entry in experiment [1], in experiment [2], in [3] and in experiment [4] was “inactive” in each case. Moreover, the compound was classed as inactive in experiment [5] and in experiment [6].
Regarding `CC[N+](=O)[O-]`, the Potency result in experiment [1], in experiment [2], in experiment [3] and in experiment [4] was “inactive” each time. The outcome in experiment [5] was inactive.
In the case of `C[C@H]1C(=O)O[C@@H]2CCN3CC=C(COC(=O)[C@](C)(O)[C@]1(C)O)[C@H]23`, the Potency entry in experiment [1] and in experiment [2] was “inactive” throughout. For the same compound, the Potency entry in experiment [3] is “inactive and 15.4 µM (active)”; in [4], “inactive and 38.6 µM (active)”. Moreover, the compound was called inactive in experiment [5].
With `Cc1cccc(N)c1C`, the Potency result in experiment [1], in experiment [2], in experiment [3] and in experiment [4] was “inactive” each time. For the same compound, the result in [5] was inactive.
Regarding `O=C(O)Cc1ccccc1`, the Potency result in experiment [1], in [2], in [3] and in experiment [4] was “inactive” each time. Also, in experiment [5], the result was inactive.
Take `CN(C)C(=O)Cl`: the Potency result in experiment [1], in experiment [2], in experiment [3] and in experiment [4] was “inactive” throughout. In experiment [5], the outcome was inactive.
`O=C(O)C1C(C(=O)O)C2(Cl)C(Cl)=C(Cl)C1(Cl)C2(Cl)Cl` (configuration not stated): the Potency result in [1], in experiment [2], in experiment [3] and in [4] was “inactive” each time. Also, the call in [5] was inactive.
As to `ClC(Cl)c1ccccc1`, the Potency result in experiment [1], in experiment [2], in experiment [3] and in experiment [4] was “inactive” throughout. In addition, the outcome in experiment [5] was inactive.
Take `CC(C)c1cccc(C(C)C)c1O`: the Potency result in experiment [1], in experiment [2], in experiment [3], in experiment [4], in experiment [7] and in [10] was “inactive” throughout. Also, the compound was called inactive in experiment [5], in experiment [8], in experiment [9] and in experiment [6].
Consider `Cc1cc(O)ccc1Cl`, for which the Potency entry in experiment [1], in [2], in experiment [3] and in [4] was “inactive” each time. In addition, the compound was called inactive in experiment [5].
Regarding `CC12CC1(C)C(=O)N(c1cc(Cl)cc(Cl)c1)C2=O` (configuration not stated), the Potency result in experiment [1], in experiment [2] and in experiment [4] was “inactive” each time. The Potency in experiment [3] is 24.3 µM (active); in experiment [7], 6.14 µM (active) and 3.89 µM (active); in experiment [10], 19.3 µM (active) and 9.69 µM (active). Besides, the outcome in experiment [5], in experiment [8], in [9] and in experiment [6] was inactive.
As to `N#Cc1ccccn1`, the Potency result in experiment [1], in experiment [2], in experiment [3] and in experiment [4] was “inactive” throughout. Further, in [5], the result was inactive.
As for `CNC(=O)O/N=C/C(C)(C)S(C)=O` (configuration not stated), the Potency result in [1], in [2], in experiment [3] and in experiment [4] was “inactive” in each case. For the same compound, the compound was classed as inactive in [5].
With `COc1nc(NC(C)C)nc(NC(C)C)n1`, the Potency result in experiment [1], in experiment [2], in experiment [3] and in experiment [4] was “inactive” in each case. The result in experiment [5] was inactive.
Consider `OCCCCO`, for which the Potency entry in experiment [1], in experiment [2], in experiment [3] and in experiment [4] was “inactive” throughout. Further, in [5], the compound was classed as inactive.
For `COP(=S)(OC)Oc1ccc(SC)c(C)c1`, the Potency entry in [1] and in experiment [3] was “inactive” in each case. The Potency in experiment [2] is 54.5 µM (active); in [4], “inactive and 61.1 µM (active)”. In addition, the compound was classed as inactive in [5] and in [6].
On to `OCC(O)CCl` (configuration not stated), for which the Potency result in experiment [1], in experiment [2], in experiment [3] and in experiment [4] was “inactive” throughout. The compound was classed as inactive in experiment [5].
As to `CNC(=O)O/N=C/C(C)(C)S(C)(=O)=O`, the Potency result in experiment [1], in [2], in experiment [3], in experiment [4], in experiment [7] and in experiment [10] was “inactive” each time. Moreover, the result in experiment [5], in experiment [8], in experiment [9] and in experiment [6] was inactive.
Consider `O=[N+]([O-])c1ccc(Cl)cc1`, for which the Potency result in [1], in [2], in [3] and in experiment [4] was “inactive” in each case. Also, in experiment [5], the outcome was inactive.
Turning to `O=P1(NCCCl)OCCCN1CCCl` (configuration not stated), the Potency entry in experiment [1], in experiment [2], in experiment [3] and in [4] was “inactive” in each case. The result in [5] was inactive.
Take `CNC(=O)O/N=C/C(C)(C)SC`: the Potency result in experiment [1], in experiment [2], in [3] and in experiment [4] was “inactive” in each case. In addition, the call in experiment [5] was inactive.
In the case of `c1ccc2c(c1)CCCC2`, the Potency result in [1], in experiment [2], in experiment [3], in experiment [4], in experiment [7] and in experiment [10] was “inactive” throughout. Also, the result in experiment [5], in experiment [8], in experiment [9] and in experiment [6] was inactive.
`CN(C)C(=O)C(c1ccccc1)c1ccccc1`: the Potency result in experiment [1], in experiment [2], in [3] and in [4] was “inactive” in each case. Moreover, in [5], the outcome was inactive.
Take `CN(C)CCC#N`: the Potency result in experiment [1], in experiment [2], in [3] and in [4] was “inactive” each time. Further, the compound was classed as inactive in experiment [5].
As to `CCCCC(CC)C(=O)Cl` (configuration not stated), the Potency entry in experiment [1], in experiment [2], in [3] and in experiment [4] was “inactive” each time. Besides, the outcome in experiment [5] and in [6] was inactive.
Consider `Nc1nc(N)nc(NC2CC2)n1`, for which the Potency entry in [1], in experiment [2] and in [3] was “inactive” in each case. Besides, the Potency result in experiment [4] was “inactive and 61.1 µM (active)”. Further, in [5], the outcome was inactive.
For the compound `Nc1ccc([As](=O)(O)O)cc1`, the Potency entry in experiment [1] and in experiment [2] was “inactive” each time. Further, the Potency result in [3] is “inactive and 29.8 µM (active)”; in [4], “inactive and 13.3 µM (active)”. The outcome in experiment [5] was inactive.
In the case of `CCCCCCCCCCCCCCCCCC(=O)O`, the Potency result in experiment [2] and in [4] was “inactive” each time. In addition, in experiment [3], the Potency is 60.7 µM (active) and inactive. The result in experiment [5] was inactive.
For the compound `Cl/C=C/Cl`, the Potency result in experiment [1], in [2], in experiment [3] and in [4] was “inactive” in each case. Further, the call in experiment [5] and in experiment [6] was inactive.
In the case of `COP(=S)(OC)SCN1C(=O)c2ccccc2C1=O`, the Potency result in [1] and in experiment [4] was “inactive” each time. Moreover, the Potency in experiment [2] was 48.6 µM (active); in [3], 61.6 µM (active). Besides, the result in experiment [5] and in experiment [6] was inactive.
Turning to `COc1cc(-c2ccc(N)c(OC)c2)ccc1N`, in experiment [1], the Potency result was “inactive”. Besides, the Potency was 68.6 µM (active) and 16.4 µM (active) in [2]; 14.7 µM (active) in [3]. Also, the outcome in experiment [5] and in experiment [6] was inactive.
For `FC(F)(F)c1ccc(Cl)cc1`, the Potency result in experiment [1], in experiment [2], in experiment [3] and in [4] was “inactive” throughout. The compound was called inactive in [5] and in [6].
As to `CN(C)C(=O)Nc1cccc(C(F)(F)F)c1`, the Potency entry in experiment [2], in [3] and in experiment [4] was “inactive” each time. Moreover, in experiment [5], the call was inactive.
Consider `O=C(O)COc1ccccc1`, for which the Potency result in experiment [1], in experiment [2], in experiment [3] and in experiment [4] was “inactive” in each case. In addition, the result in [5] and in experiment [6] was inactive.
`Cc1cccc(N)c1`: the Potency entry in experiment [1], in experiment [2], in experiment [3] and in [4] was “inactive” in each case. In addition, the compound was called inactive in experiment [5] and in experiment [6].
On to `O=C(O)c1cc(Oc2ccc(C(F)(F)F)cc2Cl)ccc1[N+](=O)[O-]`, for which the Potency result in experiment [1], in experiment [2], in [3] and in [4] was “inactive” in each case. The result in experiment [5] and in [6] was inactive.
With `Nc1cc(Cl)cc(Cl)c1`, the Potency entry in experiment [1], in experiment [2], in experiment [3] and in experiment [4] was “inactive” each time. Moreover, the compound was called inactive in experiment [5] and in [6].
Turning to `N#Cc1cccc(C#N)c1`, the Potency result in [1], in [2], in experiment [3] and in [4] was “inactive” throughout. For the same compound, the compound was called inactive in [5] and in experiment [6].
Consider `C=C(C)C(=O)OCC(CC)CCCC` (configuration not stated), for which the Potency entry in experiment [1], in experiment [2], in experiment [3] and in [4] was “inactive” each time. Further, the call in [5] and in experiment [6] was inactive.
Take `CCOc1ccc(N)cc1`: the Potency entry in [1], in [2] and in experiment [3] was “inactive” in each case. In addition, the Potency in experiment [4] is 61.3 µM (active) and inactive. Further, the result in experiment [5] and in experiment [6] was inactive.

(Values after PubChem BioAssay (Tox21).)
